Data taken from PubChem BioAssay (NCATS).
Several values for one entry are separate records, joined by “and”; a condition that tells them apart may be missing. Equal values may be shown once. Results filed as inconclusive are left out. Unmarked numbers belong to inactive results. Activity calls are given as the source filed them. Calls follow the shape of the dose curve; as a rule, active = well fitted activation curve with a large enough effect; inconclusive = small, poorly fitted or top-dose-only effect; inactive = no such curve, though single readings can be large or run the other way.

Molecular target: Cellular tumor antigen p53 (Homo sapiens) (UniProt P04637)
Experiment: Primary qHTS for small molecule compounds that upregulate eGFP-tagged delta133p53alpha (in N-terminal) cells. (AID 2060322); also: nearly all actives have a fitted effect of over 75% in size;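 as to activation: series mostly up to about 56 µM; 0% = DMSO vehicle and 100% = reference activator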
Conditions: NCI-H358 eGFP-delta133p53alpha fluorescence, 24 h; activation: stronger effect = higher value
Procedure, shortened: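 NCI-H358 cells pre-induced 24 h with 10 ng/ml doxycycline to express N-terminal eGFP-delta133p53alpha, then dosed 24 h at 37C without doxycycline; fixed, Hoechst-stained, GFP intensity by laser scanning cytometry, normalized to DMSO (0%) and 57.5 uM 5-azacytidine (100%).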
Potency is read from the fitted curve at half-maximal effect.

Cellular tumor antigen p53 (Homo sapiens), sequence (P04637 whole entry, looked up): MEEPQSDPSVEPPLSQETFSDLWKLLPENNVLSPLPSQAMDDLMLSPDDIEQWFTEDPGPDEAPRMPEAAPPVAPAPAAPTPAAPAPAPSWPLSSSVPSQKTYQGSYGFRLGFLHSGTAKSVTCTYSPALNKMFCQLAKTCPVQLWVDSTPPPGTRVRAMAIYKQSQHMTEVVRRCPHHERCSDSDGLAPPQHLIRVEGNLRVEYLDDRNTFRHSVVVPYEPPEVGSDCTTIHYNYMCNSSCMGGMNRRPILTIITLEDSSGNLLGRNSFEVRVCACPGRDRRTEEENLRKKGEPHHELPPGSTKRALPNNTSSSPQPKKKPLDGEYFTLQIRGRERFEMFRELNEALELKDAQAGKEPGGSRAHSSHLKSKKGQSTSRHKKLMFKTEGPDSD

| SMILES | activation | Potency |
| --- | --- | --- |
| O=C1NC(=O)C(=Cc2ccc3nccnc3c2)S1 | -3.42% | – |
| CC1(C)[C@@H](OC(=O)CCC(=O)O)CC[C@]2(C)[C@H]3C(=O)C=C4[C@@H]5C[C@@](C)(C(=O)O)CC[C@]5(C)CC[C@@]4(C)[C@]3(C)CC[C@@H]12 | 0.565% | – |
| CCc1ccc(C(=O)C(C)CN2CCCCC2)cc1 (centres undefined) | -5.86% | – |
| CC(=O)N[C@@H](CC(C)C)C(=O)O | 0% | – |
| Cc1cc2c(OCC(CNC(C)(C)C)OC(=O)c3ccccc3)cccc2[nH]1 (centres undefined) | 9.6% | – |
| O=C(O)CCC(=O)OC[C@@H](NC(=O)C(Cl)Cl)[C@H](O)c1ccc([N+](=O)[O-])cc1 | 15.1% | – |
| CC(=O)OCC(=O)[C@@]1(O)CCC2C3CCC4=CC(=O)CC[C@]4(C)C3[C@@H](O)C[C@@]21C (some centres undefined) | 25.1% | – |
| Nc1ccc(S(=O)(=O)NCc2ccccc2)cc1 | -10% | – |
| CCCCC1C(=O)N(c2ccccc2)N(c2ccc(O)cc2)C1=O (centres undefined) | – | 4.37 µM (active) |
| CC(=O)OCC(=O)[C@@]1(O)[C@H](OC(C)=O)C[C@H]2[C@@H]3CCC4=CC(=O)C=C[C@]4(C)[C@@]3(F)[C@@H](O)C[C@@]21C | 4.18% | – |
| CN1C(=O)CC(C)(c2ccccc2)C1=O (centres undefined) | 23.4% | – |
| O=C(CCCN1CCC(O)(c2ccc(Br)cc2)CC1)c1ccc(F)cc1 | 3.35% | – |
| CC[C@H]1CN2CCc3cc(OC)c(OC)cc3[C@H]2C[C@@H]1C[C@@H]1NCCc2cc(OC)c(OC)cc21 | – | 1.37 µM (active) |
| CC[N+](CC)(CC(=O)Nc1c(C)cccc1C)Cc1ccccc1 | -10.9% | – |
| CN=C(NC#N)Nc1ccc(C2=NNC(=O)CC2C)cc1 (centres undefined) | 6.69% | – |
| Cc1[nH]c(C=C2C(=O)Nc3ccccc32)c(C)c1CCC(=O)O | – | 24.3 µM (active) |
| O=c1c(O)c(-c2ccc(O)c(O)c2)oc2cc(O)ccc12 | -6.9% | – |
| CN1CCc2cccc3c2[C@H]1Cc1ccc(O)c(O)c1-3 | 21.8% | – |
| COc1ccc(C(=O)N2CCN(CC(=O)N3CCOCC3)CC2)cc1 | 3.95% | – |
| N#Cc1ccc(-c2csc(NN=C3CCCC3)n2)cc1 | -8.94% | – |

| SMILES | activation | Potency |
| --- | --- | --- |
| O=C(O)CC(O)C(=O)O (centres undefined) | -26.6% | – |
| CCOC(=O)C(O)c1ccccc1 (centres undefined) | -24.3% | – |
| CC(=O)N1CCN(c2ccc(OCc3nn(C)c(C)c3-c3cccc4c(CCCOc5cc(C)c(Cl)c(C)c5)c(C(=O)O)n(Cc5cccnc5)c34)cc2)CC1 | -5.22% | – |
| CCCCOc1cc(C(=O)NCCN(CC)CC)c2ccccc2n1 | 0% | – |
| N/C(=N\N=C\c1ccc(Cl)cc1)N/N=C/c1ccc(Cl)cc1 | 0% | – |
| CCC(=O)c1ccc(O)cc1 | -10% | – |
| O=C1Cc2cc(Cl)ccc2N1 | 5.08% | – |
| Cc1cccc(N(C)C(=S)Oc2ccc3c(c2)C2CCC3C2)c1 (centres undefined) | -15.1% | – |
| COc1cc2c(NC3CCN(C)CC3)nc(N3CCCN(C)CC3)nc2cc1OCc1ccccc1 | 30.2% | – |
| CC(CN(C)C)C(C)(O)Cc1ccc(Cl)cc1 (centres undefined) | 21.8% | – |
| CCCCCCCCCCCCCCCCCCNC(=O)OC1CCN(C(=O)OC[C@H](COC(=O)N(Cc2cccc[n+]2CC)C(=O)c2ccccc2OC)OC)CC1 | 1.67% | – |
| CCOC(=O)C(C#N)=C(c1ccccc1)c1ccccc1 | -3.35% | – |
| Cc1cc(NS(=O)(=O)c2ccc(N)cc2)nc(C)n1 | -13.4% | – |
| CN(C(=O)C(Cl)Cl)c1ccc(OC(=O)c2ccco2)cc1 | 5.02% | – |
| O=C(O)CCCCC1CCSS1 (centres undefined) | 5.08% | – |
| N=C(N=C(N)N)N1CCOCC1 | 1.67% and -4.92% | – |
| CCCCCCCC(=O)OCC(COC(=O)CCCCCCC)OC(=O)CCCCCCC | -13.4% | – |
| NC1=N[C@@]2(c3cc(NC(=O)c4ccc(F)cn4)ccc3F)COC[C@@H]2CS1 | 87.4% | – |
| CC[C@@H]([C@H](C)O)n1ncn(-c2ccc(N3CCN(c4ccc(OC[C@@H]5CO[C@@](Cn6cncn6)(c6ccc(F)cc6F)C5)cc4)CC3)cc2)c1=O | 22.6% | – |
